Screening results deposited in PubChem by several laboratories.
Hck-Nef inh = inhibitors of Nef-activated human Hck kinase, primary screen, biochemical, Z-Lyte FRET, 384-well, Hck-YEEI. Tyrosine-protein kinase HCK (Homo sapiens), P08631. Recombinant Hck-YEEI plus Nef, Z-Lyte FRET kinase assay. inhibition, % at 20 µM. hit rate 0.68% among 220,000. AID 463187, 2010;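 active means Hck-Nef kinase inhibition above about 50%, limit read from the data; inactive means inhibition below that limit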;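 further: 0% = DMSO with Hck plus Nef and 100% = Hck alone without Nef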
eIF4E-4G inh = eIF4E–eIF4G protein interaction inhibitors, primary screen, biochemical, uHTS, TR-FRET, eIF4GI fragment; inhibition, % at 21.7 µM; hit rate 0.37% among 220,000; AID 782, 2007; TR-FRET eIF4E-eIF4GI(517-606) binding, 2 h;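 active means inhibition above about 30%, limit read from the data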;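 further: 0% = full FRET control wells and 100% = background wells lacking eIF4GI fragment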
Target sequence (P63073 whole entry, looked up, the tested form may be a part): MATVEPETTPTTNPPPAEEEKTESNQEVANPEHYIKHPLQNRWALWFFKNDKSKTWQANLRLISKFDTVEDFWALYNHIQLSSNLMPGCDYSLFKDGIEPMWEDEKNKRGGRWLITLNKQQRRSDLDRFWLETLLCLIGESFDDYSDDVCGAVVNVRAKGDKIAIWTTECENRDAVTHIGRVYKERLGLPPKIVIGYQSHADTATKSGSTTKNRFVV
Target sequence (Q04637 whole entry, looked up, the tested form may be a part): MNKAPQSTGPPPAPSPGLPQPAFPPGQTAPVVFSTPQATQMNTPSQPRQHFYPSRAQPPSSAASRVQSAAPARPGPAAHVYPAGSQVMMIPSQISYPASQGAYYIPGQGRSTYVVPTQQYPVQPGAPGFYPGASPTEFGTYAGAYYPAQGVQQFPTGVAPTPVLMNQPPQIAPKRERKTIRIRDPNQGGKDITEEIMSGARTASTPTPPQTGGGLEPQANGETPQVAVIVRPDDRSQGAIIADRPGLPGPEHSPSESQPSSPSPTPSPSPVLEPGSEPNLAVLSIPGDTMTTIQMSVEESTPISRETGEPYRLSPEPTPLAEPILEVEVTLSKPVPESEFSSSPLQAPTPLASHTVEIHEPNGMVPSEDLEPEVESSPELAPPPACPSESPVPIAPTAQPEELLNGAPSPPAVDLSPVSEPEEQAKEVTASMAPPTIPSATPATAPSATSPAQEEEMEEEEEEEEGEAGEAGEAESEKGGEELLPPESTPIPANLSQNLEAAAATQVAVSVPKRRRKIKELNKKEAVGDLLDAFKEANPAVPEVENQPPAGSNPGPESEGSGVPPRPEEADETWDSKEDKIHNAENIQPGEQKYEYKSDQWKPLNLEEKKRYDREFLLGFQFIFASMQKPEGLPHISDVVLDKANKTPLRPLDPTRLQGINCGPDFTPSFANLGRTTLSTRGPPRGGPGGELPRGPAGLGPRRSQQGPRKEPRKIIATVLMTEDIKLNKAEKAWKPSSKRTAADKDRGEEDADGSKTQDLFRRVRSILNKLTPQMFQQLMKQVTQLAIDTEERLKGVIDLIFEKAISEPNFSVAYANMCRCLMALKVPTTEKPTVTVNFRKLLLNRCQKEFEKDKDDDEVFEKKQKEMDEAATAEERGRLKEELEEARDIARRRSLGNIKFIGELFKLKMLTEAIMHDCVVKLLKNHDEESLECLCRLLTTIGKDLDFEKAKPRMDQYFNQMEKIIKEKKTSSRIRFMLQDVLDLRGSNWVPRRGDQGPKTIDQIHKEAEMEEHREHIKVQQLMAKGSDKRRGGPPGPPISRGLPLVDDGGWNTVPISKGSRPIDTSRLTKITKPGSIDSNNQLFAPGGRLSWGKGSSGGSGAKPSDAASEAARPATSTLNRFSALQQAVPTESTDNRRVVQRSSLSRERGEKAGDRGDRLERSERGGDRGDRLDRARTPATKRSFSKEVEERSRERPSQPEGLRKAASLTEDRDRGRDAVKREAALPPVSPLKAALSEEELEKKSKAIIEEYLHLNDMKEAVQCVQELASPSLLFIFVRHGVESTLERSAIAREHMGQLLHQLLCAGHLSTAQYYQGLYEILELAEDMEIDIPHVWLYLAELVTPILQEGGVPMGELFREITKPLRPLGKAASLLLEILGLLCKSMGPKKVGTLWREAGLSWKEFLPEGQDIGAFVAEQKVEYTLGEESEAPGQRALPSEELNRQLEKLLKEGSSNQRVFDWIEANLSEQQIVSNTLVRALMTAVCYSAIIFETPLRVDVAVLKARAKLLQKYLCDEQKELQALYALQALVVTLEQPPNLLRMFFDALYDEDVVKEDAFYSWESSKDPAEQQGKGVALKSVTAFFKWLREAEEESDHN
Mcl1 Bid PPI = Mcl-1/Bid binding inhibitors, primary screen, biochemical, TR-FRET, 1536-well. Induced myeloid leukemia cell differentiation protein Mcl-1 (Homo sapiens), Q07820. hit rate 0.97% among 220,000. inhibition, % at 21.7 µM. TR-FRET Mcl-1/Bid-Dy647 peptide binding;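 active means compounds that cut the binding signal by more than half at the single screening dose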;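 further: His-tagged Mcl-1 with europium anti-His antibody binding Bid BH3 peptide; 0% = Mcl-1 plus peptide wells and 100% = peptide-only wells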
Bim-Mcl-1 = inhibitors of Bim peptide binding to Mcl-1, primary screen, biochemical, bead-based flow cytometry, multiplex; Induced myeloid leukemia cell differentiation protein Mcl-1 (Homo sapiens), Q07820; Bim peptide-Mcl-1 binding; inhibition, % at 10 µM; hit rate 0.1% among 190,000; in the data active means inhibition above about 40%;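 further: 0% = no compound tracer wells and 100% = peptide blocker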
Mcl1 Noxa PPI = Mcl-1/Noxa binding inhibitors, primary screen, biochemical, TR-FRET, 1536-well; Induced myeloid leukemia cell differentiation protein Mcl-1 (Homo sapiens), Q07820; TR-FRET Mcl-1/Noxa peptide binding, 2 h; inhibition, % at 21.7 µM; hit rate 1.5% among 220,000; AID 1022, 2008;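 active means compounds that cut the protein-peptide binding signal by more than 50% relative to plate controls in a single-dose test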;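 further: His-tagged Mcl-1 with rhodamine Noxa BH3 peptide and terbium anti-His antibody; 0% = Mcl-1 plus Noxa peptide wells and 100% = peptide-only wells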
14-3-3 Bad inh = inhibitors of 14-3-3 zeta/Bad binding, primary screen, biochemical, TR-FRET, bovine 14-3-3 zeta | 14-3-3 protein zeta/delta (Bos taurus), P63103 | TR-FRET 14-3-3zeta/Dy647-pBad peptide displacement, 1 h | inhibition, % at 21.7 µM | hit rate 0.71% among 220,000 | AID 781, 2007;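 active means inhibition above about 70%, limit read from the data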;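 further: 0% = full 14-3-3 plus peptide FRET controls and 100% = background without 14-3-3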
Numbers without * were called inactive; [ ] = another dose, or the depositor's remark. Only some compounds are listed: those with a hit (about 3.5% of all), similar ones and a draw of the others.

Results for COc1cc2c(cc1NC(=O)c1cc(-c3ccccn3)nc3ccccc13)oc1ccccc12 ?
Hck-Nef inh: 1; eIF4E-4G inh: 14; Mcl1 Bid PPI: 23; Bim-Mcl-1: -6; Mcl1 Noxa PPI: 1; 14-3-3 Bad inh: -7

Results for CC(C)Nc1nc2ccccc2c(=O)[nH]1 ?
Hck-Nef inh: 14; eIF4E-4G inh: 3; Mcl1 Bid PPI: -7; Bim-Mcl-1: -2; Mcl1 Noxa PPI: 7; 14-3-3 Bad inh: 90*

What do the screens show for `O=C1c2cccc(O)c2C(=O)c2c(O)cccc21`?
Hck-Nef inh: 4; eIF4E-4G inh: -1; Mcl1 Bid PPI: 8; Bim-Mcl-1: -1; Mcl1 Noxa PPI: 9; 14-3-3 Bad inh: -8

How did CCOC(=O)C1CCCCN1Cc1cccc(OC)c1OC (stereo unspecified) do in these assays?
Hck-Nef inh: -2; eIF4E-4G inh: 4; Mcl1 Bid PPI: -2; Bim-Mcl-1: -2; Mcl1 Noxa PPI: 7; 14-3-3 Bad inh: 76*

How did COCCNC(=O)C1CC(c2ccc(F)cc2)=NO1 (stereo unspecified) do in these assays?
Hck-Nef inh: 9; eIF4E-4G inh: -9; Mcl1 Bid PPI: -11; Bim-Mcl-1: 3; Mcl1 Noxa PPI: 4; 14-3-3 Bad inh: 2

Results for Cc1cc2c(C)cc(=O)oc2c2c1NCCC2 ?
Hck-Nef inh: 97*; eIF4E-4G inh: 2; Mcl1 Bid PPI: -75; Bim-Mcl-1: -1; Mcl1 Noxa PPI: 19; 14-3-3 Bad inh: 2

How did O=C(/C=C/c1cccc(F)c1)N1CCN(c2ncccn2)CC1 do in these assays?
Hck-Nef inh: 16; eIF4E-4G inh: -1; Mcl1 Bid PPI: -9; Bim-Mcl-1: 1; Mcl1 Noxa PPI: 10; 14-3-3 Bad inh: -1

What do the screens show for `CCc1cc(=O)oc2cc(C)c(CN3CCCC(C)C3)c(O)c12` (stereo unspecified)?
Hck-Nef inh: 1; eIF4E-4G inh: 8; Mcl1 Bid PPI: 93*; Bim-Mcl-1: 1; Mcl1 Noxa PPI: 52*; 14-3-3 Bad inh: 2

How did CCN(c1ccc(F)cc1)S(=O)(=O)c1ccc2[nH]cc(C(=O)NCCCN3CCOCC3)c(=O)c2c1 do in these assays?
Hck-Nef inh: -9; eIF4E-4G inh: 12; Mcl1 Bid PPI: 32; Bim-Mcl-1: 0; Mcl1 Noxa PPI: 31; 14-3-3 Bad inh: 20

Results for COc1ccc(-c2cnc[nH]2)cc1 ?
Hck-Nef inh: 23; eIF4E-4G inh: -2; Mcl1 Bid PPI: -37; Bim-Mcl-1: 0; Mcl1 Noxa PPI: 12; 14-3-3 Bad inh: -11

Results for CCC1CSC(Nc2ccc(C(=O)/C=C/c3ccc(OC)c(OC)c3)cc2)=N1 (stereo unspecified) ?
Hck-Nef inh: 5; eIF4E-4G inh: -6; Mcl1 Bid PPI: -28; Bim-Mcl-1: 0; Mcl1 Noxa PPI: 68*; 14-3-3 Bad inh: 14

How did COc1ccc(Nc2nc(-c3cccs3)cs2)c(OC)c1 do in these assays?
Hck-Nef inh: -11; eIF4E-4G inh: 6; Mcl1 Bid PPI: 3; Bim-Mcl-1: -1; Mcl1 Noxa PPI: 29; 14-3-3 Bad inh: 78*

How did CCCC(CCC)C(=O)Nc1ccc2c(c1)N(C(=O)CCN1CCN(C)CC1)c1ccccc1CC2 do in these assays?
Hck-Nef inh: 14; eIF4E-4G inh: 3; Mcl1 Bid PPI: 2; Bim-Mcl-1: 0; Mcl1 Noxa PPI: 35; 14-3-3 Bad inh: 12

Results for O=C(c1cccs1)N1CCN(Cc2ccccc2)CC1 ?
Hck-Nef inh: 6; eIF4E-4G inh: 15; Mcl1 Bid PPI: -16; Bim-Mcl-1: -5; Mcl1 Noxa PPI: 0; 14-3-3 Bad inh: 5
